# According to PubChem BioAssay AID376 (PDSP, 2006):
# The whole screen tested about 2,000 compounds, of which about 250 (12%) were called active. This excerpt belongs to a sample that is enriched for actives. Values without a mark were called inactive. Cut-off read from the data, not from the text of the source: active = hERG blockade below about -20% or above about 20%; inactive = in between.
# Biological target: Voltage-gated inwardly rectifying potassium channel KCNH2 (Homo sapiens) (UniProt Q12809)
# Assay: KCNH2 potassium channel function modulators, cell-based (AID 376);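 note: 0% = buffer alone and 100% = reference blocker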
# Settings: hERG-expressing cells, channel activity single-concentration screen; concentration not given here
# Sequence of Voltage-gated inwardly rectifying potassium channel KCNH2 (Homo sapiens) (Q12809 whole entry, looked up): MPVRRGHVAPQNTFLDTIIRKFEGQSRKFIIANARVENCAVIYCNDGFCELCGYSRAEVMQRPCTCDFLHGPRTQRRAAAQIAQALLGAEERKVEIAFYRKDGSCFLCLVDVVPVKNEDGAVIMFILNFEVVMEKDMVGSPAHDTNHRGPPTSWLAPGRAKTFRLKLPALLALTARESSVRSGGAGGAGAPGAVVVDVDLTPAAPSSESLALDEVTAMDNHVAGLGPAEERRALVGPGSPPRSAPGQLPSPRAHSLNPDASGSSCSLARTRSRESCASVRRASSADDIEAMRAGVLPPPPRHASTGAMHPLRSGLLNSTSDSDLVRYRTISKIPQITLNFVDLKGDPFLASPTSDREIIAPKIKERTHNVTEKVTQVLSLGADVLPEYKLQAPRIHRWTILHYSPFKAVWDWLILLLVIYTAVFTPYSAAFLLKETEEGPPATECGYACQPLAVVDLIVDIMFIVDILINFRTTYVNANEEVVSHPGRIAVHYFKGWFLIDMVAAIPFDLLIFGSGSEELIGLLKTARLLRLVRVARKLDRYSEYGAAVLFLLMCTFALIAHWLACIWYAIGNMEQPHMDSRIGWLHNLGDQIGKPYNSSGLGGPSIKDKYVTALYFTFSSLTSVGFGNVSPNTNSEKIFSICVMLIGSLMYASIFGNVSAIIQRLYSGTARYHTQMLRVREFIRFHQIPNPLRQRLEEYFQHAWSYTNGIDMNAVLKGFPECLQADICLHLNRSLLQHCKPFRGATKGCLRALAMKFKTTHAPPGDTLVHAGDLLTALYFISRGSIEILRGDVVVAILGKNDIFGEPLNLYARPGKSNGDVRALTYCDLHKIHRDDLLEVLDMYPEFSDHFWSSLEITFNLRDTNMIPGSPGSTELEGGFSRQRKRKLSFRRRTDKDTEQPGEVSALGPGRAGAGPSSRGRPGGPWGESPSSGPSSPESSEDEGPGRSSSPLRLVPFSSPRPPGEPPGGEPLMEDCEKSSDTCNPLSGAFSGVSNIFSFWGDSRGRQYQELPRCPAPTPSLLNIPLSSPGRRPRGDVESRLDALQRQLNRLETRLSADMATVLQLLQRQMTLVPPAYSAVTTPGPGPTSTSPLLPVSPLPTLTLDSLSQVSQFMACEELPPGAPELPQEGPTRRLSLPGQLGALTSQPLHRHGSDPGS
row,SMILES,hERG blockade
1,O=C1C2=C(Nc3cc([N+](=O)[O-])ccc3N2)OC1c1c[nH]c2ccc(COc3ccccc3)cc12 (centres undefined),4.4%
2,CCC(N)(C(=O)O)C(C)C (centres undefined),-13.5%
3,CN1CCCC1c1cccnc1.O=C(O)c1ccccc1O.O=C([OH2+])c1ccccc1O.O=C([OH2+])c1ccccc1O.O=C([OH2+])c1ccccc1O.[Mn+2] (centres undefined),15.5%
4,O=C=Nc1ccc(Cc2ccc(N=C=O)cc2)cc1 (tested in a mixture with another compound),20% (active)
5,CN1CCCC(C(=O)OCC(=O)C2(O)CCC3C4CCC5=CC(=O)CCC5(C)C4C(O)CC32C)C1 (centres undefined),25.6% (active)
6,CN(Cc1cc(Br)cc(Br)c1O)Cc1c(O)ccc2ccccc12,16%
7,COc1ccc(NC(=S)Nc2ccccc2)cc1,3.26%
8,O=C(CC(C(=O)O)N1CCOCC1)c1ccccc1 (centres undefined),7.79%
9,NC(=O)c1nnn(Cc2cc(Cl)c(C(=O)c3ccc(Cl)cc3)c(Cl)c2)c1N,17.3%
10,N=C(N)SCCON1C(=O)c2ccccc2C1=O,-2.21%
11,c1ccc(CCNCc2ccco2)nc1,-7.49%
12,CC(CCC(=O)O)C1CCC2(C)C3C(=O)CC4C(C)(C)C(O)CCC4(C)C3C(=O)CC12C (centres undefined),2.84%
13,NN=C1CC(=O)NC(=O)N1,-9.37%
14,Cc1ccc(NC(c2ccccc2)c2ccc3cccnc3c2O)cc1 (centres undefined),-7.23%
15,CN(C)CCCN1c2ccccc2C(C)(C)c2ccccc21,34.9% (active)
16,CN(C)CCCNc1cc(O)c2c(c1O)C(=O)c1ccccc1C2=O,42.1% (active)
17,Cc1c2ccccc2c(CSC(=N)N)c2ccccc12,103% (active)
18,OCCNc1ncnc2nc[nH]c12,3.32%
19,CCC(=O)Nc1ncnc2ncn(C(=O)CC)c12,12.6%
20,CC(=O)C1CCC2C1(C)CC=C1C23C=CC2(CC(O)CCC12C)C(C(=O)O)C3C(=O)O (centres undefined),3.22%
21,O=C(O)c1ccc(C(=O)O)c(C(=O)Nc2ccc3c(c2)Cc2ccccc2-3)c1,-3.35%
22,Cc1ccc(C2(C)CCC(=NN=C3CCC(C)(c4ccc(C)c(C)c4)c4cc(C)c(C)cc43)c3cc(C)c(C)cc32)cc1C (centres undefined),5.6%
23,CN(CCO)Cc1ncccc1O,-0.376%

row,SMILES,hERG blockade
1,COc1cc2c3cc1Oc1c(OC)c(OC)cc4c1C(Cc1ccc(O)c(c1)Oc1ccc(cc1)CC3N(C)CC2)CN(C)C4 (centres undefined),37.9% (active)
2,O=C(O)CCCc1ccc2ccc3ccccc3c2c1,8.7%
3,CC(=O)Nc1nc(NC(C)=O)c2[nH]c(CO)nc2n1,0.0402%
4,CN(C)CCCn1c2c3ccccc3ccc2c2oc(=O)c3ccccc3c21,122% (active)
5,Clc1ccc(-c2nnc(-c3cccc4ccccc34)o2)cc1Cl,-2.83%
6,O=S(=O)(O)c1ccc2c(N=Nc3cccc4ccccc34)c(O)c(S(=O)(=O)O)cc2c1,8.62%
7,CN(C)CCCN1c2ccc(O)cc2Sc2ccc(Cl)cc21,62.7% (active)
8,c1ccc2sc(SCN(C3CCCCC3)C3CCCCC3)nc2c1,12.7%
9,C[N+](C)(C)CCN[N+]1(C)CCCc2ccccc21 (centres undefined),13.2%
10,O=C(O)CCC(=O)c1ccc2ccc3cccc4ccc1c2c34,-66.6% (active)
11,C(=NNc1nnc2c(n1)[nH]c1ccccc12)c1cccnc1,9.9%
12,NCCSS(=O)(=O)CCN,3.89%
13,Cc1cc2ccc(OC(=O)c3ccc(N=C(N)N)cc3)cc2oc1=O,13.7%
14,CC(C)CSCC1OC(n2cnc3c(N)nccc32)C(O)C1O (centres undefined),-11.9%
15,O=C(O)C12CC3(C(=O)O)CC(C(=O)O)(CC(C(=O)O)(C1)C3=O)C2=O,-1.77%
16,Cc1ccc2c(c1)NC(c1ccc(C(=O)O)cc1)c1cccn1-2 (centres undefined),-13.1%
17,NC(N)=Nc1ccc(-c2ccc(N=C(N)N)cc2)cc1,-0.0188%
18,NC(CSCc1ccccc1)C(=O)O (centres undefined),-2.53%
19,O=C(O)C1C2C=CC(O2)C1C(=O)NCc1cccnc1 (centres undefined),5.66%
20,NC(N)=NC(N)=Nc1c(F)c(F)c(F)c(F)c1F,-23.3% (active)
21,OC(C1=CC(=Cc2ccncc2)c2ccccc21)c1ccncc1 (centres undefined),1.87%
22,CC(=O)NC(Cc1c[nH]c2ccccc12)C(=O)O (centres undefined),2.72%
23,O=S(=O)(O)c1cc(S(=O)(=O)O)c2c(N=Nc3cccc4ccccc34)c(O)ccc2c1,14.2%

row,SMILES,hERG blockade
1,CC1CC(C)(C)CC(OCCN2CCCCC2)(c2ccccc2)C1 (centres undefined),21.3% (active)
2,Fc1cccc(F)c1C(Nc1nncs1)Nc1nncs1,-2.76%
3,Cc1cc(Cl)ccc1OCC(=O)Oc1c(Cl)c(Cl)c(Cl)c(Cl)c1Cl,-9.38%
4,Cc1ccc(CCCC(=O)O)cc1C,6.44%
5,C[N+]1(CCCC[N+]2(C)CCCCCCC2)CCCCCCC1,13.6%
6,CC1CCCC2(CC[N+](C)(CCC[N+](C)(C)C)CC2)C1 (centres undefined),17.8%
7,NS(=O)(=O)c1ccc(N=Nc2nc3[nH]cnc(=S)c3[nH]2)cc1,-16.4%
8,NC(=O)C1CCCNC1 (centres undefined),-2.06%
9,O=C(O)C(Cc1ccc([N+](=O)[O-])cc1)=NO,0.35%
10,Clc1ccc(Cl)c(Nc2ccnc(SCc3ccccc3)n2)c1,-4.72%
11,CC12CC(=O)C3C(CCC4=CC(=O)CCC43C)C1CC=C2CC(=O)O (centres undefined),-16.4%
12,Clc1ccc2c(NCCNC3CCCCC3)ccnc2c1,63.2% (active)
13,COc1cc2c(cc1O)C(c1cc(O)c(O)c(OC)c1)C(O)(C(=O)O)C(CO)C2O (centres undefined),-2.14%
14,CC(=NNC(=O)c1ccncc1)c1ccc2ccccc2c1O,-2.47%
15,O=C(O)C(=Cc1ccccc1)Cc1ccccc1,-1.14%
16,Cc1cc2nc3[nH]c4c(Cl)cc(Cl)cc4c3nc2cc1C,-2.06%
17,Oc1ccc(Cl)cc1Sc1cc(Cl)ccc1O,36.8% (active)
18,Cc1nc2ccccc2nc1-c1ccc(N=[N+]([O-])c2ccc(-c3nc4ccccc4nc3C)cc2)cc1,1.15%
19,CN(C)Cc1ccc(-c2cc3onc(-c4ccccc4)c3c(=O)n2C)cc1,10.3%
20,CCCn1cnc2c(SCc3ccc(Cl)cc3)nc(N)nc21,-2.91%
21,O=C(O)CSCCc1ccccc1,5.62%
22,c1nc(NCCc2cnc[nH]2)c2[nH]cnc2n1,-31% (active)
23,COc1ccc(C(O)c2ccccn2)cc1 (centres undefined),3.46%
